Assay results published in PubChem BioAssay (NCI).
About 83,000 compounds went through this panel and 20% of them were active in at least one assay; those are over-represented in the sample as a whole.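 A percent growth of 40 corresponds to 60% growth inhibition; 0 means no net growth; -100 means all cells died. Active threshold: below 10.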 Unmarked numbers belong to inactive results. Calls of active or inactive are those of the source.

Each compound was assayed on SK-MEL-2 melanoma (assay: NCI-60 one-dose screen, 48 h (100 = growth as untreated, 0 = no growth, -100 = all killed)). Details: 10 µM unless noted.
Work on `COc1ccc(Cn2cc3c(c2-c2ccccc2)CCc2cnoc2-3)cc1OC` yielded a growth of 48%.
`Cc1ccc2c(O)c(O)cc(NC(C)CCCN)c2n1` (stereo not drawn) showed a growth of 75%.
For `CC(C)(C)c1ccc([I+]c2ccc(C(C)(C)C)cc2)cc1`, the growth was -2.7% (active).
Work on `COC(=O)/C(Br)=C/c1c[nH]c2ccc(Br)cc12` yielded a growth of 88.7%.
In the case of `COC(=O)c1ccc2[nH]c(O)c(C(=Nc3ccc(N(C)C(=O)CN4CCN(C)CC4)cc3)c3cccc(OC)c3)c2c1`, the growth is reported as -0.0955% (active).
In the case of `C#CCCCCCCC[C@@H]1OC(=O)[C@H]([C@@H](C)CC)NC(=O)[C@@H]([C@@H](C)CC)NC(=O)CC(=O)[C@@H]1C`, the growth is reported as 107%.
`COC(=O)c1ccc2[nH]c(O)c(C(=Nc3ccc(N(C)C(=O)CN4CCN(C)CC4)cc3)c3ccc(C)cc3)c2c1` was tested, and the growth was -31.6% (active).
Work on `COC(=O)C(C)[C@H]1CC[C@@H]2[C@]1(C)CC=C1[C@]23C=C[C@]2(C[C@@H](OC(C)=O)CC[C@]12C)C(C(=O)OC)C3C(=O)OC` (stereo partly drawn) yielded a growth of 100%.
`Cc1nc2c(nnn2-c2ccccc2)c2nc(-c3ccccc3)oc(=O)c12` was tested, and the growth was 108%.
For `CC(O)C(N)=O` (stereo not drawn), the growth was 111%.
With `Nc1nc2c(c3cnccc13)C(c1cccc(Cl)c1)Cc1cnccc1-2` (stereo not drawn) the growth was 26.8%.
In the case of `CC(=O)OCC1O[C@@H](OC(C)=O)[C@@H](NC(=O)NS(=O)(=O)c2ccccc2)C(OC(C)=O)[C@@H]1OC(C)=O` (stereo partly drawn), the growth is reported as -51.6% (active).
`CCOC(=O)c1ccc2n1CCCc1cnc(NC(C)=O)nc1-2` gave a growth of 102%.
